Experimental findings from PubChem BioAssay AID651551 (Sanford-Burnham Center for Chemical Genomics, 2012) are described below.

The test can be described thus: GAPDH versus PEG-3 reporter suppression – cell-based, luminescence, counter-screen for PEG-3 promoter inhibitor project, SAR follow-up (AID 651551). To be noted: HeLa PEG-Prom / GAPDH luciferase reporter, 6 or 24 h, run 1, 6 h; at 99 µM (top of the series). For orientation: The purpose of a counterscreen is to sort out artefacts and off-target activity.
With `CCCn1nc(C(=O)Nc2nc3ccccc3s2)c2ccccc2c1=O`, the inhibition % (higher = more inhibition) worked out at 42.8%.

Molecule `CCCn1nc(C(=O)Nc2nc(-c3ccccn3)cs2)c2ccccc2c1=O` came in with an inhibition % (higher = more inhibition) of 81.9%.

In turn, `COc1ccc(Cl)cc1Nc1nc(-c2sc(NC(=O)c3ccccc3)nc2C)cs1` yielded an inhibition % (higher = more inhibition) of 44.4%.

Consider `CCn1cc(C(=O)NCc2ccco2)c(=O)c2cc(S(=O)(=O)N3CCCC3)ccc21`, for which the inhibition % (higher = more inhibition) worked out at 37.8%.

In the case of `O=C(Nc1nc2ccccc2s1)c1nn(-c2ccccc2)c(=O)c2ccccc12`, the inhibition % (higher = more inhibition) was determined as 27%.

`COc1ccc(-n2nc(C(=O)NCC(=O)Nc3cc(OC)c(OC)c(OC)c3)c3ccccc3c2=O)cc1OC`: the inhibition % (higher = more inhibition) stood at 29.5%.

`COCCCNC(=O)c1ccc(Cn2c(=O)c3ccccc3n(Cc3ccccc3C#N)c2=O)cc1`: the inhibition % (higher = more inhibition) was 25.3%.

`Cc1cc(NC(=O)c2ccccc2C)n(-c2nc3ccccc3[nH]2)n1` gave an inhibition % (higher = more inhibition) of 44.4%.

The molecule `Cc1cc(NC(=O)c2ccccc2)n(-c2nc3ccccc3[nH]2)n1` yielded an inhibition % (higher = more inhibition) of 21.2%.

Take `Cc1nc(NC(=O)c2ccccc2)sc1-c1csc(Nc2ccccc2)n1`: the inhibition % (higher = more inhibition) stood at 81.9%.

For the molecule `Cc1nc(NC(=O)c2ccccc2)sc1-c1csc(Nc2ccccc2Cl)n1`, the inhibition % (higher = more inhibition) was determined as 32%.

Regarding `Cc1nc(NC(=O)c2ccccc2)sc1-c1csc(Nc2cccc(Cl)c2C)n1`, the inhibition % (higher = more inhibition) came out at 27%.

As for `CCCn1nc(C(=O)Nc2nc(-c3ccncc3)cs2)c2ccccc2c1=O`, the inhibition % (higher = more inhibition) is 44.4%.

In turn, `Cc1cc(NC(=O)c2ccccc2C(F)(F)F)n(-c2nc3ccccc3[nH]2)n1` returned an inhibition % (higher = more inhibition) of 89.3%.

Molecule `O=C(Nc1nc(-c2ccccc2)cs1)c1nn(-c2ccccc2)c(=O)c2ccccc12` showed an inhibition % (higher = more inhibition) of 32.8%.

Take `COc1ccc(-n2nc(C(=O)NCC(=O)Nc3cccc(OC)c3)c3ccccc3c2=O)cc1`: the inhibition % (higher = more inhibition) turned out to be 31.1%.

`Cc1ccc(Cl)cc1Nc1nc(-c2sc(NC(=O)c3ccco3)nc2C)cs1` came in with an inhibition % (higher = more inhibition) of 35.5%.

In turn, `COc1ccccc1Nc1nc(-c2sc(NC(=O)c3ccco3)nc2C)cs1` returned an inhibition % (higher = more inhibition) of 51%.

In the case of `CCn1nc(C(=O)Nc2nc(-c3ccccn3)cs2)c2ccccc2c1=O`, the inhibition % (higher = more inhibition) is 38.3%.

Molecule `COc1ccc(-n2nc(C(=O)NCC(=O)Nc3ccc(OC)c(OC)c3)c3ccccc3c2=O)cc1` showed an inhibition % (higher = more inhibition) of 69.4%.

Consider `O=C(Nc1nccs1)c1nn(-c2ccccc2)c(=O)c2ccccc12`, for which the inhibition % (higher = more inhibition) was 28%.

In the case of `Cc1cc(NC(=O)c2ccccc2)n(-c2nc3ccccc3n2C)n1`, the inhibition % (higher = more inhibition) came out at 28.6%.

Molecule `Cc1cc(NC(=O)c2cccc(C)c2C)n(-c2nc3ccccc3[nH]2)n1` displayed an inhibition % (higher = more inhibition) of 13.7%.
